Experimental data taken from PubChem BioAssay (NCATS).
Records with an inconclusive call do not appear. A number with no mark means an inactive call. Activity calls are given as the source filed them. Calls come from the whole dose curve.

The compounds below were run against Peroxisome proliferator-activated receptor delta (Homo sapiens) (UniProt Q03181) (assay: qHTS assay for small molecule agonists of peroxisome proliferator-activated receptor delta signaling (AID 588534;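 note: 0% = DMSO basal wells and 100% = positive control agonist at 10 µM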)). Conditions: HEK293T PPARdelta-UAS-bla, beta-lactamase ratio, 18 h; series mostly up to 76.7 µM; activation: at the top concentration.
In short: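 Titration series tested in agonist mode on beta-lactamase reporter cells; 18 hrs at 37 C after a 5 hr pre-incubation. Readout: CCF4 fluorescence, 2 hrs RT. Hill equation gives EC50 and maximal response.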

Sequence of Peroxisome proliferator-activated receptor delta (Homo sapiens) (Q03181 whole entry, looked up): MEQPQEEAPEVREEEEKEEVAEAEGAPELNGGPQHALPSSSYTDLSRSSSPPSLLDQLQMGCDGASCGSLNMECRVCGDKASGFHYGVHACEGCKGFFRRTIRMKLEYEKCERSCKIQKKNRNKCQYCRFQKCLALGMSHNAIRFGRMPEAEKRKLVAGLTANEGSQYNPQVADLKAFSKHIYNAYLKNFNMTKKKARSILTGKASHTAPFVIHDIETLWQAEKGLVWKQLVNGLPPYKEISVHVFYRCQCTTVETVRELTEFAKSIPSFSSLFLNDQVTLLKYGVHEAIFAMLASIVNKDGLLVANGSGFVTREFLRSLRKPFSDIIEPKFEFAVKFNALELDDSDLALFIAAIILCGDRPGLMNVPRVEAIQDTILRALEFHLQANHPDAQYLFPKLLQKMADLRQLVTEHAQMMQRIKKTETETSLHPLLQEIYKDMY

| SMILES | activation [%] | outcome |
| --- | --- | --- |
| CCC(Cl)CC(Cl)C(Cl)C(Cl)C(Cl)C(C)Cl (centres undefined) | 8.91 | – |
| NC(=O)c1ccccc1[N+](=O)[O-] | 9.96 | – |
| CCCCCCCC/C=C\CCCCCCCC(=O)OC[C@@H](O)[C@H]1OC[C@H](O)[C@H]1O | 0.755 | – |
| C=C(C)C(=O)OCC[N+](C)(C)C | -2.08 | – |
| Cc1ccccc1C(=O)O | -8.05 | – |
| BrC(Br)C(Br)Br | 10.2 | – |
| CC1=CC(C)(C)Nc2ccccc21 | – | inactive |
| CC(=O)OC(C(=O)c1ccccc1)c1ccccc1 (centres undefined) | -4.1 | – |
| Cc1ccc2ncccc2c1 | 7.33 | – |
| CCCCCCCCC | 10.7 | – |
| NCCCCCCN | 18.4 | – |
| Brc1cc(Oc2cc(Br)c(Br)c(Br)c2Br)c(Br)c(Br)c1Br | – | inactive |
| O=CC(=O)c1ccccc1 | 12.3 | – |
| COCC(=O)O | – | inactive |
| C=CCCCCCCCCCC | 2.62 | – |
| NC(N)=O | 8.47 | – |
| Clc1cc(Cl)cc(Cl)c1 | 6.75 | – |
| O=Cc1ccc(Cl)c(Cl)c1 | -2.61 | – |
| CNc1ccccc1 | -5.3 | – |
| Clc1nc2ccccc2nc1Cl | -0.829 | – |

| SMILES | activation [%] | outcome |
| --- | --- | --- |
| CC(C)S | -4.95 | – |
| CCCC(=O)OC(=O)CCC | – | inactive |
| CCOC(=O)COc1cc(-n2ncc(C(F)(F)F)c(C)c2=O)c(F)cc1Cl | 7.99 | – |
| Nc1nc(CC(=O)O)cs1 | 3.58 | – |
| OCCC(F)(F)C(F)(F)C(F)(F)C(F)(F)C(F)(F)C(F)(F)C(F)(F)C(F)(F)F | -9.47 | – |
| C/C=C/C=C/C=O | 9.83 | – |
| CCC(C)c1ccccc1O (centres undefined) | – | inactive |
| CCCCCCCC/C=C\CCCCCCCCO | -1.04 | – |
| O=C(O)CNC(=O)c1ccc(CO)o1 | -9.52 | – |
| COC(=O)CS | 3.74 | – |
| COCCO | – | inactive |
| c1ccc2n[nH]nc2c1 | 3.95 | – |
| Brc1ccc(Oc2ccc(Br)cc2)cc1 | -3.25 | – |
| CCCCC(CC)C(=O)OCCOCCOCCOC(=O)C(CC)CCCC (centres undefined) | -9.72 | – |
| O=C1OC2(c3cc(Br)c(O)c(Br)c3Oc3c2cc(Br)c(O)c3Br)c2c(Cl)c(Cl)c(Cl)c(Cl)c21 | -13.2 | – |
| CCCCC(=O)N(C)C | 9.07 | – |
| O=[N+]([O-])c1c(Cl)cc(Cl)cc1Cl | 7.3 | – |
| CCOc1cccc(N)c1 | 16.1 | – |
| CCCCCCCC/C=C\CCCCCCCCCCCCC | -3.56 | – |
